Screening data: PubChem BioAssay, several laboratories
SKKanGAS inh = SKKanGAS growth inhibition; S. pyogenes SKKanGAS, kanamycin growth, BacTiter-Glo, 6 h; inhibition, % at 7.5 µM; 300,000 compounds, 1.3% hits; AID 1662;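 active means mean replicate score, as percent of positive control median, at least 50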;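 further: strain carries kanamycin resistance gene driven by streptokinase promoter and grows in 40 µg/ml kanamycin; loss of luminescence reflects streptokinase promoter inhibition or plain growth inhibition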
tim23-1 inh = tim23-1 yeast growth inhibition; AID 463212; S. cerevisiae tim23-1 growth, BacTiter-Glo luminescence, 24 h; inhibition, % at 20 µM; 330,000 compounds, 1.3% hits;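 active means growth inhibition of the mutant yeast at or above 50%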;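 further: temperature-sensitive mutant grown at 25 °C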
NLRP3 yeast inh = inhibitors of NALP3 inflammasome in yeast. AID 2825. Yeast reconstituted NLRP3/ASC/caspase-1, beta-gal luminescence, 24 h. inhibition, % at 10 µM. 330,000 compounds, 0.39% hits;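 active means inhibition of 50% or more; inactive means inhibition below 50%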
PfHsp90 yeast 2 = reduces growth (ATP signal) of yeast expressing P. falciparum Hsp90. S. cerevisiae expressing PfHsp90, BacTiter-Glo ATP, 48 h; yeast lacking PDR1 and PDR3 efflux regulators. inhibition, % at 9.4 µM. 310,000 compounds, 0.32% hits. AID 504621;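 active means every replicate shows inhibition above about 80%, whatever the replicate mean, limit read from the data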
tim10-1 inh = growth inhibitors of tim10-1 mutant yeast | S. cerevisiae tim10-1 ts strain growth, BacTiter-Glo, 24 h | inhibition, % at 20 µM | 330,000 compounds, 2.2% hits | AID 463190;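 active means inhibition of at least 40%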;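 further: mutant grown at 25 °C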
TIM10 inh = TIM10 yeast growth inhibition | S. cerevisiae TIM10 strain growth, BacTiter-Glo luminescence, 24 h | inhibition, % at 10 µM | 330,000 compounds, 1.4% hits;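 active means inhibition of 40% or more at the single tested concentration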;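 further: wild-type TIM10 isogenic control strain grown at permissive 25 °C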
A number is an active result; 0 = inactive; ? = inconclusive; - = no result shown. Shown are actives, neighbours in structure and some others; about 4.5% of the full set was active somewhere.

SMILES	SKKanGAS inh	tim23-1 inh	NLRP3 yeast inh	PfHsp90 yeast 2	tim10-1 inh	TIM10 inh
CCn1c(SCc2ccc(F)cc2)nc2ccccc2c1=O	51	0	0	0	0	0
Cc1cc(NC(=O)CN2C(=O)S/C(=C\c3ccccc3)C2=O)no1	0	0	0	0	0	0
COc1cccc(C(=O)OC(C)CN2CCCC2)c1 (stereo not given)	0	0	0	0	0	0
Cc1cccc(C)c1N(CC(=O)N1CCOCC1)S(C)(=O)=O	0	0	0	0	0	0
Cc1cccc(C(=O)OCC(=O)N(C)C(c2ccccc2)c2ccccc2)c1[N+](=O)[O-]	-	0	0	0	0	0
COc1ccc(C)cc1NC(=O)CNc1ccccc1CN(C)C1CCCCC1	0	0	0	0	0	0
Cc1cccc(C)c1OCC(=O)Nc1ccccc1N1CCCCC1	86	0	0	0	0	0
CC1(c2ccccc2)NC(=O)N(CC(=O)Nc2ccccc2C(=O)N2CCCCC2)C1=O (stereo not given)	0	0	0	0	0	0
COc1cc(C(=O)NNC(=S)NC(=O)c2ccc(Cl)cc2)cc(OC)c1OC	92.6	0	0	0	0	0
Cc1ccc(COc2ccccc2-c2cc(C(=O)N/N=C/c3cccnc3)[nH]n2)cc1	63	0	0	0	0	0
O=C(CN1CCc2ccccc2C1)Nc1ccccc1N1CCCCCC1	86	0	0	0	0	0
O=C(Nc1ccc(F)cc1)Nc1cc(OCC(F)(F)F)cc(OCC(F)(F)F)c1	78	0	0	0	0	0
O=C1C=CC(=O)N1CCCCCCCCCCN1C(=O)C=CC1=O	-	-	-	107	-	-
CC(=O)c1cccc(NC(=O)C2CC(=O)N(C3CCCC3)C2)c1 (stereo not given)	-	0	0	0	0	0
O=C(O)c1ccc(S(=O)(=O)NCc2ccc3c(c2)OCO3)cc1	0	0	0	0	0	0
CC(/C=C1\SC(=S)N(C(C(=O)O)c2ccccc2)C1=O)=C\c1ccccc1 (stereo not given)	60.6	0	0	0	0	0
CC(NC(=O)Nc1ccc(F)cc1F)c1ccc2c(c1)OCO2 (stereo not given)	0	0	0	0	0	0
Cc1[nH]cnc1C(=O)N/N=C/c1ccc([N+](=O)[O-])s1	103	0	0	0	0	0
CCC/C(=N\NC(=O)Cc1csc(N2CCOCC2)n1)c1ccccc1	0	0	0	0	0	0
COc1ccc(-c2sc3ccccc3c2-c2ccc(OCCN3CCCCC3)cc2)cc1	-	0	0	0	0	0
Cc1ccc(S(=O)(=O)c2nnn3c2nc(N2CCN(c4ccccn4)CC2)c2ccccc23)cc1C	0	0	0	0	0	0
COc1ccccc1NC(CC(=O)c1ccccc1)C(=O)OCC(=O)c1ccc(C)cc1 (stereo not given)	0	0	0	0	0	0
O=C(COc1cccc2cccnc12)N/N=C/c1ccccc1O	99	0	0	0	0	0
Cc1cccc(Nc2nc(N)nc(CN3CCN(c4ccc(F)cc4)CC3)n2)c1	64.8	0	0	-	0	0
Cc1cc(C(=O)OC(C(=O)Nc2cccc(C(F)(F)F)c2)c2ccccc2)c(C)o1 (stereo not given)	71	0	0	0	0	0
SMILES	SKKanGAS inh	tim23-1 inh	NLRP3 yeast inh	PfHsp90 yeast 2	tim10-1 inh	TIM10 inh
CN(CC(=O)Nc1cccc(F)c1)C(=O)CNC(=O)Cc1cccc2ccccc12	-	0	0	-	0	0
Cc1cccc(N=Nc2c(C)nn(-c3ccccc3)c2N)c1C	57	0	0	0	0	0
Cc1noc(C)c1S(=O)(=O)N(C)CC(=O)NCc1ccccc1	0	0	0	0	0	0
FC(F)(F)c1cccc(CNC2c3ccccc3-c3ccccc32)c1	75	0	0	0	0	0
O=C(Nc1nc(-c2ccccn2)cs1)c1ccc2c(c1)OCCO2	83.5	0	0	0	0	0
Cc1cccc(-n2ncc3c(NCc4cccnc4)ncnc32)c1	0	0	0	0	0	0
C=CC[N+](C)(C)CCN1C(=O)C2C(c3ccccc3)C=CC(c3ccccc3)C2C1=O (stereo not given)	0	0	0	0	0	0
CN1c2ccccc2C(C)(C)C12CC(CCl)=NO2 (stereo not given)	0	0	0	0	0	0
CCCCN(CCCC)C1=Nc2ccccc2N/C1=C(/C#N)C(=O)OCC	72.1	0	0	0	0	0
N#Cc1nc(-c2ccccc2Cl)oc1N1CCN(C(=O)c2ccco2)CC1	69	0	0	0	0	0
C[C@@H](O)[C@H]1C(=O)N2C(C(=O)O)=C(S[C@@H]3CN[C@H](C(=O)N(C)C)C3)[C@H](C)[C@H]12	110	-	-	-	-	-
Oc1c(C(c2ccccc2)N2CCOCC2)ccc2ccccc12 (stereo not given)	-	-	-	101	-	-
CNC(=O)c1c(NC(=O)c2ccc(N3C(=O)CCC3=O)cc2)sc2c1CCC(C)C2 (stereo not given)	61	0	0	0	0	0
Cc1cc(S(=O)(=O)N2CCCCC2)ccc1OCC(=O)Nc1ccccc1	0	0	0	0	0	0
CCc1sc(N(C(=O)Cc2ccccc2)c2ccccc2)nc1-c1ccccc1	0	0	0	0	0	0
O=C(Nc1nc(-c2ccccn2)cs1)Nc1ccc(F)cc1F	90	0	0	0	0	0
O=C(CN1CCCCCC1)Nc1ccccc1OC(F)F	0	0	0	0	0	0
COc1cccc(-c2nn(C)c3sc(C(=O)Nc4ccc5c(c4)OCCO5)cc23)c1	59.5	0	0	0	0	0
Cc1c(Cl)cccc1NC(=O)N1CCCN(c2nc(-c3ccccc3)ns2)CC1	0	0	0	0	0	0
Cc1ccc(NC(=O)CN2C(=O)NC(C)(CC(C)C)C2=O)cc1F (stereo not given)	-	0	0	0	0	0
COc1ccc(C(=O)NCC(=O)OCCCOC(=O)CNC(=O)c2ccc(OC)c(OC)c2)cc1OC	49.7	0	0	0	0	0
COc1ccc(C(=O)NNC(=S)NC(=O)c2ccco2)cc1	81	0	0	-	0	0
C/C(=N\NC(=O)COc1ccccc1-c1ccccc1)c1ccccn1	83	0	0	-	0	0
O=C(Nc1cccc(-c2csc(Nc3ccc(Cl)cc3)n2)c1)c1cc([N+](=O)[O-])cc(C(F)(F)F)c1	?	0	0	0	0	0
CNC(=O)c1c(NC(=O)c2ccc(N3C(=O)CCC3=O)cc2)sc2c1CCCC2	0	0	0	0	0	0
N#C/C(=C(/O)c1cc2ccccc2o1)c1nc2ccccc2s1	61	0	0	0	0	0
O=C(c1cc(-c2cccs2)on1)N1CCOCC1	0	0	0	0	0	0
Cc1nnc(SCC(=O)c2c(N)n(C3CC3)c(=O)[nH]c2=O)n1C	-	0	0	0	0	0
O=C(Oc1ccc(NC2=NS(=O)(=O)c3ccccc32)cc1)c1cccnc1	59	0	0	0	0	0
Cc1ccc(S(=O)(=O)N2c3ccccc3OCC2C(C)(C)C)cc1 (stereo not given)	58	0	0	0	0	0
